Measured values from PubChem BioAssay AID1159580 (chemical genetic matrix, 2015).
Hit rate of the full screen: of about 5,500 compounds, about 2,000 (36%) were called active. Inconclusive results (about 18%) are left out. The list shows a part of the results. Unmarked numbers belong to inactive results. No stated cut-off is given here; in the data, active means normalized growth mostly below about 0.91 (no sharp cut-off); inconclusive means no clear call, values can overlap the other calls; inactive means mostly above about 0.92.

Assay: chemical genetic growth profiling, strain panel (AID 1159580);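 further: tested at 20 µM; growth read once vehicle control cultures reached saturation at 30 °C; 1 = growth at the plate median or of vehicle wells; lower values mean less growth of the strain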
Details: S. cerevisiae deletion strains, growth OD
[1] = locus YAL013W, strain DEP1, active compounds read low
[2] = locus YBR229C, strain ROT2, active compounds read low
[3] = locus YCL061C, strain MRC1, active compounds read low
[4] = locus YDL101C, strain DUN1, active compounds read low
[5] = locus YDR150W, strain NUM1, active compounds read low
[6] = locus YEL061C, strain CIN8, active compounds read low
[7] = locus YGR078C, strain PAC10, active compounds read low
[8] = locus YHR030C, strain SLT2, active compounds read low
[9] = locus YHR087W, strain rtc3, active compounds read low
[10] = locus YJR043C, strain POL32, active compounds read low
[11] = locus YJR075W, strain HOC1, active compounds read low
[12] = locus YLR039C, strain RIC1, active compounds read low
[13] = locus YLR058C, strain SHM2 (second series), active compounds read low
[14] = locus YLR085C, strain ARP6, active compounds read low
[15] = locus YLR262C, strain YPT6, active compounds read low
[16] = locus YML094W, strain GIM5, active compounds read low
[17] = locus YMR219W, strain ESC1, active compounds read low
[18] = locus YMR263W, strain SAP30, active compounds read low
[19] = locus YMR307W, strain GAS1, active compounds read low
[20] = locus YNL153C, strain GIM3, active compounds read low
[21] = locus YNL298W, strain CLA4 (second series), active compounds read low
[22] = locus YNL322C, strain KRE1, active compounds read low
[23] = locus YNR030W, strain Alg12, active compounds read low
[24] = locus YPL055C, strain LGE1, active compounds read low
[25] = locus YPL241C, strain CIN2, active compounds read low
[26] = locus YPR135W, strain CTF4, active compounds read low
[27] = locus YAR019C, strain CDC15, active compounds read low
[28] = locus YBL105C, strain PKC1, active compounds read low
[29] = locus YBR135W, strain CKS1, active compounds read low
[30] = locus YBR136W, strain MEC1, active compounds read low
[31] = locus YBR160W, strain CDC28, active compounds read low
[32] = locus YDL017W, strain CDC7, active compounds read low
[33] = locus YDL028C, strain MPS1, active compounds read low
[34] = locus YDL108W, strain KIN28, active compounds read low
[35] = locus YDL132W, strain cdc53, active compounds read low
[36] = locus YDL214C, strain PRR2, active compounds read low
[37] = locus YDR052C, strain DBF4, active compounds read low
[38] = locus YDR054C, strain cdc34, active compounds read low
[39] = locus YDR226W, strain ADK1, active compounds read low
[40] = locus YDR477W, strain SNF1, active compounds read low
[41] = locus YER123W, strain YCK3, active compounds read low
[42] = locus YER133W, strain GLC7, active compounds read low
[43] = locus YFL009W, strain cdc4, active compounds read low
[44] = locus YFL029C, strain CAK1, active compounds read low
[45] = locus YFR003C, strain YPI1, active compounds read low
[46] = locus YFR019W, strain FAB1, active compounds read low
[47] = locus YFR028C, strain CDC14, active compounds read low
[48] = locus YGR040W, strain KSS1, active compounds read low
[49] = locus YGR052W, strain FMP48, active compounds read low
[50] = locus YGR092W, strain DBF2, active compounds read low
[51] = locus YHR079C, strain IRE1, active compounds read low
[52] = locus YHR082C, strain KSP1, active compounds read low
[53] = locus YHR205W, strain SCH9, active compounds read low
[54] = locus YIL147C, strain SLN1, active compounds read low
[55] = locus YJL095W, strain BCK1, active compounds read low
[56] = locus YJL128C, strain PBS2, active compounds read low
[57] = locus YJL157C, strain FAR1, active compounds read low
[58] = locus YJR016C, strain ILV3, active compounds read low
[59] = locus YJR066W, strain TOR1 (second series), active compounds read low
[60] = locus YJR066W, strain TOR1, active compounds read low
[61] = locus YKL048C, strain ELM1, active compounds read low
[62] = locus YKL067W, strain YNK1, active compounds read low
[63] = locus YKL101W, strain HSL1, active compounds read low
[64] = locus YKL193C, strain SDS22, active compounds read low
[65] = locus YKL203C, strain TOR2, active compounds read low
[66] = locus YLR113W, strain HOG1, active compounds read low
[67] = locus YLR133W, strain CKI1, active compounds read low
[68] = locus YLR403W, strain SFP1, active compounds read low
[69] = locus YML070W, strain DAK1, active compounds read low
[70] = locus YMR001C, strain CDC5, active compounds read low
[71] = locus YMR205C, strain PFK2 (second series), active compounds read low
[72] = locus YMR277W, strain FCP1, active compounds read low
[73] = locus YNL006W, strain LST8, active compounds read low
[74] = locus YNL020C, strain ARK1, active compounds read low
[75] = locus YNL161W, strain CBK1, active compounds read low
[76] = locus YNL183C, strain NPR1, active compounds read low
[77] = locus YNL207W, strain RIO2, active compounds read low
[78] = locus YNL222W, strain SSU72, active compounds read low
[79] = locus YNL307C, strain MCK1 (second series), active compounds read low
[80] = locus YOL078W, strain AVO1, active compounds read low
[81] = locus YOL136C, strain PFK27, active compounds read low
[82] = locus YOR061W, strain CKA2, active compounds read low
[83] = locus YOR119C, strain RIO1, active compounds read low
[84] = locus YOR231W, strain MKK1, active compounds read low
[85] = locus YOR329C, strain SCD5, active compounds read low
[86] = locus YPL031C, strain PHO85, active compounds read low
[87] = locus YPL153C, strain RAD53, active compounds read low
[88] = locus YPL204W, strain HRR25, active compounds read low
[89] = locus YPL209C, strain IPL1, active compounds read low
[90] = locus YPL256C, strain CLN2, active compounds read low
[91] = locus YPR025C, strain CCL1, active compounds read low
[92] = locus YPR106W, strain ISR1, active compounds read low
[93] = locus YPR111W, strain DBF20, active compounds read low
[94] = strain NNK1, active compounds read low
[95] = strain TSCII, active compounds read low

## Cc1[nH]ncc1-c1ccccc1
[1]
  normalized growth: 1
[2]
  normalized growth: 0.978
[3]
  normalized growth: 0.973
[4]
  normalized growth: 0.979
[5]
  normalized growth: 1.01
[6]
  normalized growth: 0.986
[7]
  normalized growth: 0.998
Locus YGR229C, strain SMI1, active compounds read low
  normalized growth: 0.999
[8]
  normalized growth: 0.981
[9]
  normalized growth: 1.02
Locus YJL187C, strain SWE1, active compounds read low
  normalized growth: 0.983
[10]
  normalized growth: 0.984
[11]
  normalized growth: 1.02
[12]
  normalized growth: 0.873
[13]
  normalized growth: 0.986
[14]
  normalized growth: 0.994
[15]
  normalized growth: 0.896
[16]
  normalized growth: 0.974
[17]
  normalized growth: 0.995
[18]
  normalized growth: 0.967
[19]
  normalized growth: 0.933
Locus YNL128W, strain TEP1, active compounds read low
  normalized growth: 0.993
[20]
  normalized growth: 0.961
[21]
  normalized growth: 0.98
[22]
  normalized growth: 1.01
[23]
  normalized growth: 0.991
[24]
  normalized growth: 1.07
[25]
  normalized growth: 0.986
[26]
  normalized growth: 0.921

## Cc1c2c(=O)[nH]ncc2c(-c2ccccc2)n1-c1ccc([N+](=O)[O-])cc1
[27]
  normalized growth: 0.99
[28]
  normalized growth: 0.999
[29]
  normalized growth: 0.998
[30]
  normalized growth: 0.993
[31]
  normalized growth: 0.99
[32]
  normalized growth: 0.999
[33]
  normalized growth: 0.987
[4]
  normalized growth: 0.991
[34]
  normalized growth: 0.989
[35]
  normalized growth: 0.991
[36]
  normalized growth: 0.953
[37]
  normalized growth: 1
[38]
  normalized growth: 1
[39]
  normalized growth: 0.991
[40]
  normalized growth: 0.925
[41]
  normalized growth: 0.958
[42]
  normalized growth: 0.946
[43]
  normalized growth: 0.975
[44]
  normalized growth: 0.977
[45]
  normalized growth: 0.99
[46]
  normalized growth: 0.95
[47]
  normalized growth: 0.978
[48]
  normalized growth: 0.939
[49]
  normalized growth: 1.01
[50]
  normalized growth: 1
[8]
  normalized growth: 0.812 (active)
[51]
  normalized growth: 0.994
[52]
  normalized growth: 1.01
[53]
  normalized growth: 0.937
[54]
  normalized growth: 0.993
[55]
  normalized growth: 0.903
[56]
  normalized growth: 0.988
[57]
  normalized growth: 0.971
[58]
  normalized growth: 0.986
[59]
  normalized growth: 0.928
[60]
  normalized growth: 0.954
[61]
  normalized growth: 0.94
[62]
  normalized growth: 0.935
[63]
  normalized growth: 0.968
[64]
  normalized growth: 0.996
[65]
  normalized growth: 1.03
[66]
  normalized growth: 0.871
[67]
  normalized growth: 0.975
[68]
  normalized growth: 0.963
[69]
  normalized growth: 0.93
[70]
  normalized growth: 0.989
[71]
  normalized growth: 0.956
[72]
  normalized growth: 0.979
[73]
  normalized growth: 0.983
[74]
  normalized growth: 0.975
[75]
  normalized growth: 0.998
[76]
  normalized growth: 1.03
[77]
  normalized growth: 1
[78]
  normalized growth: 0.98
[79]
  normalized growth: 0.949
[80]
  normalized growth: 0.995
[81]
  normalized growth: 0.938
[82]
  normalized growth: 0.955
[83]
  normalized growth: 0.975
[84]
  normalized growth: 0.936
[85]
  normalized growth: 0.993
[86]
  normalized growth: 0.941
[87]
  normalized growth: 0.939
[88]
  normalized growth: 0.933
[89]
  normalized growth: 1
[90]
  normalized growth: 0.931
[91]
  normalized growth: 0.988
[92]
  normalized growth: 1.01
[93]
  normalized growth: 1
[94]
  normalized growth: 1.01
[95]
  normalized growth: 0.987

## COc1ccc(NS(=O)(=O)c2c(C)noc2C)cc1
[1]
  normalized growth: 1.03
[2]
  normalized growth: 1.02
[3]
  normalized growth: 1
[4]
  normalized growth: 1.02
[5]
  normalized growth: 0.995
[6]
  normalized growth: 1.03
[7]
  normalized growth: 1.04
[8]
  normalized growth: 1.06
[9]
  normalized growth: 1.02
[10]
  normalized growth: 0.995
[11]
  normalized growth: 1.02
Locus YKL190W, strain CNB1, active compounds read low
  normalized growth: 1
[12]
  normalized growth: 1.02
[13]
  normalized growth: 1
[14]
  normalized growth: 1.02
[15]
  normalized growth: 1.01
[16]
  normalized growth: 1.07
[17]
  normalized growth: 0.996
[18]
  normalized growth: 0.993
[19]
  normalized growth: 0.941
[20]
  normalized growth: 1.02
[21]
  normalized growth: 1.02
[22]
  normalized growth: 1.01
[23]
  normalized growth: 1.04
Locus YOL006C, strain TOP1, active compounds read low
  normalized growth: 1.03
[24]
  normalized growth: 1.06
[25]
  normalized growth: 0.911
[26]
  normalized growth: 1.02

## Cc1nn(Cc2ccc(C(=O)Sc3ccc(C(F)(F)F)cn3)o2)c(C)c1Br
[27]
  normalized growth: 0.965
[28]
  normalized growth: 0.966
[29]
  normalized growth: 0.955
[30]
  normalized growth: 0.971
[31]
  normalized growth: 0.967
[32]
  normalized growth: 0.969
[33]
  normalized growth: 0.969
[4]
  normalized growth: 0.963
[34]
  normalized growth: 0.961
[35]
  normalized growth: 0.952
[36]
  normalized growth: 0.882
[37]
  normalized growth: 0.97
[38]
  normalized growth: 0.953
[39]
  normalized growth: 0.955
[40]
  normalized growth: 0.834
[41]
  normalized growth: 0.878
[42]
  normalized growth: 0.898
[43]
  normalized growth: 0.957
[44]
  normalized growth: 0.962
[45]
  normalized growth: 0.968
[46]
  normalized growth: 0.932
[47]
  normalized growth: 0.963
[48]
  normalized growth: 0.81
[49]
  normalized growth: 0.871
[50]
  normalized growth: 0.855
[8]
  normalized growth: 0.615 (active)
[51]
  normalized growth: 0.858
[52]
  normalized growth: 0.763
[53]
  normalized growth: 0.566 (active)
[54]
  normalized growth: 0.969
[55]
  normalized growth: 0.827
[56]
  normalized growth: 0.871
[57]
  normalized growth: 0.911
[58]
  normalized growth: 0.955
[59]
  normalized growth: 0.885
[60]
  normalized growth: 0.76
[61]
  normalized growth: 0.896
[62]
  normalized growth: 0.898
[63]
  normalized growth: 0.861
[64]
  normalized growth: 0.956
[65]
  normalized growth: 0.892
[66]
  normalized growth: 0.677 (active)
[67]
  normalized growth: 0.871
[68]
  normalized growth: 0.722
[69]
  normalized growth: 0.894
[70]
  normalized growth: 0.958
[71]
  normalized growth: 0.881
[72]
  normalized growth: 0.963
[73]
  normalized growth: 0.972
[74]
  normalized growth: 0.882
[75]
  normalized growth: 0.965
[76]
  normalized growth: 0.777
[77]
  normalized growth: 0.953
[78]
  normalized growth: 0.963
[79]
  normalized growth: 0.781
[80]
  normalized growth: 0.961
[81]
  normalized growth: 0.872
[82]
  normalized growth: 0.816
[83]
  normalized growth: 0.879
[84]
  normalized growth: 0.847
[85]
  normalized growth: 0.978
[86]
  normalized growth: 0.867
[87]
  normalized growth: 0.934
[88]
  normalized growth: 0.925
[89]
  normalized growth: 0.974
[90]
  normalized growth: 0.799 (active)
[91]
  normalized growth: 0.965
[92]
  normalized growth: 0.958
[93]
  normalized growth: 0.93
[94]
  normalized growth: 0.928
[95]
  normalized growth: 0.961
